About 83,000 compounds went through this panel and 20% of them were active in at least one assay; those are over-represented in the sample as a whole.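 The endpoint reported here, percent growth, reads 100 for growth as untreated, 0 for no net growth and -100 for all cells dead.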 Unmarked numbers belong to inactive results. Activity calls are given as the source filed them. The calls were made as follows: active = growth percent below 10; inactive = the rest.
How the values were obtained:
Test in all cases: NCI-60 one-dose screen, 48 h (100 = growth as untreated, 0 = no growth, -100 = all killed)
Details in all cases: 10 µM unless noted
SR leukemia = system: SR leukemia
RPMI-8226 leukemia = system: RPMI-8226 leukemia
OVCAR-8 ovarian = system: OVCAR-8 ovarian
OVCAR-5 ovarian = system: OVCAR-5 ovarian
OVCAR-4 ovarian = system: OVCAR-4 ovarian
SK-OV-3 ovarian = system: SK-OV-3 ovarian
IGROV1 ovarian = system: IGROV1 ovarian
OVCAR-3 ovarian = system: OVCAR-3 ovarian
NCI/ADR-RES ovarian = system: NCI/ADR-RES ovarian
HS 578T breast = system: HS 578T breast

Compound	growth (SR leukemia)	growth (RPMI-8226 leukemia)	growth (OVCAR-8 ovarian)	growth (OVCAR-5 ovarian)	growth (OVCAR-4 ovarian)	growth (SK-OV-3 ovarian)	growth (IGROV1 ovarian)	growth (OVCAR-3 ovarian)	growth (NCI/ADR-RES ovarian)	growth (HS 578T breast)
O=C(CNC(=O)c1cccc2ccccc12)Nc1ccccc1Oc1cccc(O)c1	18.7% [5 µM]	25.9% [5 µM]	15.3% [5 µM]	39.9% [5 µM]	59.1% [5 µM]	7.7% [5 µM] (active)	42.9% [5 µM]	-10.8% [5 µM] (active)	13% [5 µM]	
c1ccc(-c2n(Cc3ccc4ccccc4c3)cc[n+]2Cc2ccc3ccccc3c2)cc1	-42.2% (active)	-37% (active)	-72.4% (active)	-35.9% (active)	-28.1% (active)	-6.1% (active)	-67.8% (active)	-89.8% (active)	82.2%	
COc1ccc(Oc2ccccc2NC(=O)CNC(=O)c2cccc3ccccc23)cc1	23.7% [5 µM]	27.4% [5 µM]	17% [5 µM]	40.9% [5 µM]	67.2% [5 µM]	20.4% [5 µM]	33% [5 µM]	-16.6% [5 µM] (active)	15.3% [5 µM]	
Cc1cc2c(cc1C)[n+](Cc1ccc3ccccc3c1)cn2Cc1ccc2ccccc2c1	-50.6% (active)	-49.6% (active)	-79% (active)	-87.1% (active)	-76% (active)	-27% (active)	-84.9% (active)	-94.2% (active)	80.7%	
CC(=O)N1N=C(c2ccc(Nc3nc(NCCO)nc(NCCO)n3)cc2)CC1c1ccc(Cl)cc1 (stereo not drawn)	142%	112%	104%	103%	104%	101%	99.4%	96.4%	99.8%	
Cc1ccc(C(=O)Cc2ccccc2)c(O)c1	83%	115%	104%	99.1%	107%	127%	107%	110%	108%	107%
CC(=O)c1ccc(NS(=O)(=O)c2ccc([N+](=O)[O-])cc2)cc1	83.8%	101%	106%	98.2%	112%	95.7%	107%	108%	109%	115%
Clc1ccc(C2=NN(c3ccc(Cl)cc3)C(c3cccc(Nc4ccnc5cc(Cl)ccc45)c3)C2)cc1 (stereo not drawn)	77%	71.7%	80.4%	93.5%	73%	60.7%	75.4%	85.8%	74.1%	
Cc1ccc2nc3c(n2c1)C(=O)C(=O)c1ccccc1-3	-44.5% (active)	-51.9% (active)	-68.1% (active)	-74% (active)	-98.4% (active)	-90.9% (active)	-49.1% (active)	-82.5% (active)	-3.7% (active)	-15.6% (active)
COc1cc(NC(=O)NCc2ccco2)ccc1-c1ccc(NC(=O)NCc2ccco2)cc1OC	55.6%	65.2%	36.7%	96.5%	60.9%	69.9%	72.9%	74%	91.2%	59.4%
COC(=O)[C@H](Cc1cn(C)cn1)NC(=O)[C@H](Cc1ccccc1)NC(=O)Nc1cc(C(F)(F)F)cc(C(F)(F)F)c1	-39% [100 µM] (active)	-58.8% [100 µM] (active)	-87.9% [100 µM] (active)	-94% [100 µM] (active)	-87.1% [100 µM] (active)	-100% [100 µM] (active)	-56.3% [100 µM] (active)	-99.1% [100 µM] (active)	4.87% [100 µM] (active)	
O=C(/C=C/c1ccc(C(F)(F)F)cc1)c1ccc(Nc2nc(NCCO)nc(NCCO)n2)cc1	-2.01% (active)	1.43% (active)	21.7%	64.3%	62.3%	70.7%	72.5%	25.8%	90.1%	
COc1cc(C2CC(C3C(=O)N(C)C(=O)N(C)C3=O)=NN2C=O)cc(OC)c1OC (stereo not drawn)	105%	99.7%	93.9%	107%	107%	76.4%	110%	107%	99.8%	
COc1ccc(C2=NN(C=O)C(c3cccc(Nc4ccnc5cc(Cl)ccc45)c3)C2)cc1 (stereo not drawn)	12.6%	23.2%	17%	51.5%	40.1%	20.6%	44.1%	13.8%	10.8%	
O=C1NCCc2c1noc2-c1ccccc1	103%	113%	109%	103%	114%	91.3%	99.5%	113%	98.6%	111%
c1ccc2nc(N/N=C3\CCCCC3C3CCCCC3)ccc2c1 (stereo not drawn)	-17.5% (active)	-18.8% (active)	83.6%	58%	51.1%	88.6%	44.4%	33.2%	57.2%	
Cc1sc2nc(NCCc3cccs3)[nH]c(=O)c2c1C	72.1%	86.7%	87.4%	97.8%	95.6%	79%	101%	106%	85.2%	
O=CN1N=C(c2ccc(Cl)cc2)CC1c1cccc(Nc2ccnc3cc(Cl)ccc23)c1 (stereo not drawn)	1.88% (active)	13.4%	12.6%	34.6%	29.2%	19.2%	34.4%	16.3%	2.47% (active)	
O=C(CNC(=O)c1cccc2ccccc12)Nc1ccccc1Oc1ccc(O)cc1	30.4% [5 µM]	24.2% [5 µM]	28.4% [5 µM]	40.3% [5 µM]	70.4% [5 µM]	28.9% [5 µM]	38% [5 µM]	-6.31% [5 µM] (active)	23.5% [5 µM]	
O=C(/C=C/c1cccc(Nc2ccnc3cc(Cl)ccc23)c1)c1ccc(Cl)cc1	-9.97% (active)	-9.58% (active)	45.1%	60.4%	45.6%	76.7%	40.7%	56.8%	38.1%	
COc1cnc2c(c1)C(=O)c1c-2n(CCCN2CCOCC2)c(=O)c2cc(F)ccc12	1.17% (active)	-19.2% (active)	0.87% (active)	-13.2% (active)	15.7%	-25.1% (active)	12.2%	-29.9% (active)	4.01% (active)	12.5%
Cc1n(Cc2ccc3ccccc3c2)cc[n+]1Cc1ccc2ccccc2c1	-3.72% (active)	2.6% (active)	3.06% (active)	20.6%	9.29% (active)	21%	-38.1% (active)	-1.02% (active)	92.7%	

Compound	growth (SR leukemia)	growth (RPMI-8226 leukemia)	growth (OVCAR-8 ovarian)	growth (OVCAR-5 ovarian)	growth (OVCAR-4 ovarian)	growth (SK-OV-3 ovarian)	growth (IGROV1 ovarian)	growth (OVCAR-3 ovarian)	growth (NCI/ADR-RES ovarian)	growth (HS 578T breast)
O=C(CSc1nnc(-c2cc(-c3ccccc3)nc3ccccc23)o1)c1ccc(Br)cc1	83.7%	109%	100%	104%	106%	112%	102%	108%	107%	
COc1ccc(C2=NN(C(C)=O)C(c3cccc(Nc4ccnc5cc(Cl)ccc45)c3)C2)cc1 (stereo not drawn)	-8.23% (active)	41%	50%	87.2%	42%	52.9%	65.7%	59.3%	43.6%	
CCCc1n(Cc2ccc3ccccc3c2)cc[n+]1Cc1ccc2ccccc2c1	-38.1% (active)	-22.2% (active)	-10.6% (active)	9.11% (active)	9.35% (active)	6.89% (active)	-54.2% (active)	-55.6% (active)	89.2%	
CC1CC=CCC1C1OCC(C)(C)CO1 (stereo not drawn)	96.4%	97.2%	98.6%	104%	108%	110%	101%	109%	108%	
FC(F)(F)c1ccc(-c2cnc(-c3nn[nH]n3)nc2NC2CCCCCC2)cc1	15.1% [50 µM]	34.5% [50 µM]	42.4% [50 µM]	101% [50 µM]	60.8% [50 µM]	86.1% [50 µM]	52.7% [50 µM]	31% [50 µM]	30.8% [50 µM]	
OCCCc1n(Cc2ccc3ccccc3c2)c2ccccc2[n+]1Cc1ccc2ccccc2c1	-30.9% (active)	2.19% (active)	15.2%	31%	22.3%	62.2%	-42.2% (active)	0.774% (active)	90.5%	
CCCCCc1c(C)[nH]c(/C=C2\N=C(c3ccc[nH]3)C=C2OCc2ccccc2)c1C	-26.1% [100 µM] (active)	-46.2% [100 µM] (active)	-64.2% [100 µM] (active)	-98% [100 µM] (active)	-89.3% [100 µM] (active)	-97.1% [100 µM] (active)	-66% [100 µM] (active)	-89% [100 µM] (active)	-48.5% [100 µM] (active)	
CCCCc1n(Cc2ccc3ccccc3c2)cc[n+]1Cc1ccc2ccccc2c1	-44.1% (active)	-39.9% (active)	-35.8% (active)	8.66% (active)	9.46% (active)	-3.39% (active)	-57.9% (active)	-80.1% (active)	87.9%	
COc1ccc2c(c1)C(=Nc1cc(OC)c(OC)c(OC)c1)C(=O)N2	75.4%	65.9%	105%	99.5%	111%	97.4%	94.1%	72.4%	103%	
CC(=O)N1N=C(c2ccc(Cl)cc2)CC1c1c(C)nn(-c2ccccc2)c1N(C)Cc1ccccc1 (stereo not drawn)	72.4%	46.8%	80.9%	97.9%	80%	70.6%	63.7%	81.9%	64.1%	
CCOc1cc(CCNS(=O)(=O)c2ccc(C)cc2)c(C(C)=O)cc1OCC	42.6% [100 µM]	40% [100 µM]	76% [100 µM]	101% [100 µM]	84.6% [100 µM]	96.7% [100 µM]	93.9% [100 µM]	71.8% [100 µM]	66.3% [100 µM]	
CC(=O)Nc1cc(C(c2ccccc2)c2ccccc2)cc(C(c2ccccc2)c2ccccc2)c1C	14.3%	11.2%	73.8%	75.4%	43.8%	77%	58%	49.8%	51.8%	
COc1cc(C(=O)/C=C/c2cccc(Nc3ccnc4cc(Cl)ccc34)c2)cc(OC)c1OC	-18.7% (active)	-15.9% (active)	-41% (active)	-35.8% (active)	-39.5% (active)	20.3%	-54% (active)	-51.4% (active)	12.2%	
NC(=NCCCCCCN=C(N)/N=C(\N)Nc1ccc(Cl)cc1)/N=C(\N)Nc1ccc(Cl)cc1	25.1%	28.4%	17.6%	28.7%	21.4%	2.57% (active)	-24.1% (active)	17%	46.8%	18.1%
NS(=O)(=O)c1ccc(-n2nc(-c3ccc(Br)cc3)ccc2=O)cc1	21.1% [100 µM]	85.7% [100 µM]	88.2% [100 µM]	94.7% [100 µM]	89.4% [100 µM]	25% [100 µM]	50.2% [100 µM]	70.9% [100 µM]	57% [100 µM]	
O=c1[nH]c(N2CCC(Cc3ccccc3)CC2)nc2sc3c(c12)CCCC3	109%	107%	96.3%	107%	110%	101%	106%	106%	96.6%	
O=C(CNC(=O)c1cccc2ccccc12)Nc1ccccc1Cc1ccccc1	18.8% [5 µM]	39.1% [5 µM]	37.6% [5 µM]	66.4% [5 µM]	81.2% [5 µM]	45% [5 µM]	53% [5 µM]	15.5% [5 µM]	17% [5 µM]	
CC[n+]1c(/C=C/c2ccc(N3CCCC3)cc2)cccc1/C=C/c1ccc(N2CCCC2)cc1	57.2%	-41.1% (active)	-87.3% (active)	-80.1% (active)	-73.8% (active)	-95.6% (active)		-90.1% (active)	-68.6% (active)	-70.2% (active)
Nc1nc(SCc2cccnc2)c2ncn(C3OC(CO)C(O)C3O)c2n1 (stereo not drawn)	118%	115%	97.1%	90.1%	112%	107%	98.6%		102%	109%
Cc1sc2nc(NCc3ccccc3)[nH]c(=O)c2c1C	14.4%	49.6%	59.7%	70.5%	91.7%	50.8%	67.9%		31.2%	
COc1ccccc1-n1c(-c2ccc(O)cc2C)cn2c3c(=O)[nH]c(=O)n(C)c3nc12	90.8%	93%	86.3%	86.9%	84.4%	65.8%	21.9%		108%	50.2%
